Data on two sequences can be found in PMC7862700, “An all-to-all approach to the identification of sequence-specific readers for epigenetic DNA modifications on cytosine”.

Common to all, as to assay: DAPPL (digital affinity profiling via proximity ligation, sequencing); 10 mM Tris-HCl pH 7.5, 50 mM NaCl, 1 mM DTT, 4% glycerol, room temperature, 30 min; GST-TFs on glutathione beads, 16-mer random dsDNA library, 0.1% formaldehyde crosslink after washing; high values mean tight binding
Common to all, as to conditions: protein: recombinant; tags: N-terminal GST; dsDNA, one strand shown

One experiment has as its target T1, FLI1 (Homo sapiens, UniProt Q01543 1-452).
T1 sequence: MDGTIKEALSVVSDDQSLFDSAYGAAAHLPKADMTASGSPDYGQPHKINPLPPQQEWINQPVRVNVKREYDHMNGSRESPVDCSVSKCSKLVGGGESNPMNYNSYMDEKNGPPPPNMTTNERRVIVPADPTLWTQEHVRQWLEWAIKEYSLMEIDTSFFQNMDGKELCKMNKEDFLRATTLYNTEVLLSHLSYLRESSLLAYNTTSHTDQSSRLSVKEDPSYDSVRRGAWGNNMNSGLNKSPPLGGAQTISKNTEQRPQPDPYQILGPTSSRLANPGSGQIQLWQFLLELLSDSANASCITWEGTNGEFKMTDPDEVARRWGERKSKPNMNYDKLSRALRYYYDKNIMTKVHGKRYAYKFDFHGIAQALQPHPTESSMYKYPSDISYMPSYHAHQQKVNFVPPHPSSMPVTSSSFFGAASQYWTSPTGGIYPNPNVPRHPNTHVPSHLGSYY
In outline:
(§1)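 Human transcription factors were made in yeast as GST fusions, captured on glutathione beads and barcoded with DNA. With a tag-only sample included, the pool was incubated with 200 nmole of a random double-stranded 16-mer DNA library in Tris/NaCl/DTT/glycerol buffer at room temperature for 30 min, then crosslinked with 0.1% formaldehyde after washing, ligated by proximity, amplified and sequenced. For binding signal, each hexamer's read frequency for a factor is divided by its frequency for the tag-only sample.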

A further experiment addresses T2, ELK1 (Homo sapiens, UniProt P19419 1-428).
T2 sequence: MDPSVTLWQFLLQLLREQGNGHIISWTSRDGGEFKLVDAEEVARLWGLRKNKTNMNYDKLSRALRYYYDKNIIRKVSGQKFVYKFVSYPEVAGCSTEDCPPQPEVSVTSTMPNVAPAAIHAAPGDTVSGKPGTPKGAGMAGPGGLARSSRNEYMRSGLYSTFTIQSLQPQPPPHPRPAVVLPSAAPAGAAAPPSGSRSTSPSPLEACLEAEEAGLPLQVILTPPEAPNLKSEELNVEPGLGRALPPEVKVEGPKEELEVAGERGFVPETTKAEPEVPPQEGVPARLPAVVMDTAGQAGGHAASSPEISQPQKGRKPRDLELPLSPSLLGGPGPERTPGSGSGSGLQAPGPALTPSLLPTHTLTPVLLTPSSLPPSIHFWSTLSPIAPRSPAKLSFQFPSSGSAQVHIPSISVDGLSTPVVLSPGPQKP
In outline: as §1

The next experiment has as its target T3, GABPA (Homo sapiens, UniProt Q06546 1-454).
T3 sequence: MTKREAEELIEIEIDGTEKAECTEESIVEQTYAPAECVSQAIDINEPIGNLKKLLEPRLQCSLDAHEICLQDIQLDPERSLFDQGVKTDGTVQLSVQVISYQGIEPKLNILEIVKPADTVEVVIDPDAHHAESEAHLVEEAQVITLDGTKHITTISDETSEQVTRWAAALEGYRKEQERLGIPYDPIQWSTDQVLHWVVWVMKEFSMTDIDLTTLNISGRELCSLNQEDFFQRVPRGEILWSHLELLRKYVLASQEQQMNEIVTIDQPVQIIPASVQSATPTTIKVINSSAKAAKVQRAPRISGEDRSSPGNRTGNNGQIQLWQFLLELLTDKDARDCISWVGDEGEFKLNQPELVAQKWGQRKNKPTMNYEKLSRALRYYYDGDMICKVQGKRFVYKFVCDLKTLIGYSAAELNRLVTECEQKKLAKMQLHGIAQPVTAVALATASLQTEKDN
In a few lines:
as §1

The target in a further experiment is T4, ERG (Homo sapiens, UniProt P11308 1-479).
T4 sequence: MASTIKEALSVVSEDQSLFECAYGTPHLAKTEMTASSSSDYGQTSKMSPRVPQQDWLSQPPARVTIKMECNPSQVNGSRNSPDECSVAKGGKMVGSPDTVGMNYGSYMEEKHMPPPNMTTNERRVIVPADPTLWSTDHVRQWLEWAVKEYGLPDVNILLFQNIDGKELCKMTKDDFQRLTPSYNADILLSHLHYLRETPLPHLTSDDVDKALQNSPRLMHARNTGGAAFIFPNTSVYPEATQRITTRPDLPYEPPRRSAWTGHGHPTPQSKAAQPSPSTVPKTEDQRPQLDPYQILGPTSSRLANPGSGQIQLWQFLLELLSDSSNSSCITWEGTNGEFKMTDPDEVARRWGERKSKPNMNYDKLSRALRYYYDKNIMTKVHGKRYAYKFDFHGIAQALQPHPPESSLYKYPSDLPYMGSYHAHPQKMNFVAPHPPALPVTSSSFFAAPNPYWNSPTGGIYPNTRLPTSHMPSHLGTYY
In outline:
as §1

A further experiment deals with ELF1 (Homo sapiens, UniProt P32519 1-619). In outline: as §1
A further experiment deals with T5, EHF (Homo sapiens, UniProt Q9NZC4 1-300).
T5 sequence: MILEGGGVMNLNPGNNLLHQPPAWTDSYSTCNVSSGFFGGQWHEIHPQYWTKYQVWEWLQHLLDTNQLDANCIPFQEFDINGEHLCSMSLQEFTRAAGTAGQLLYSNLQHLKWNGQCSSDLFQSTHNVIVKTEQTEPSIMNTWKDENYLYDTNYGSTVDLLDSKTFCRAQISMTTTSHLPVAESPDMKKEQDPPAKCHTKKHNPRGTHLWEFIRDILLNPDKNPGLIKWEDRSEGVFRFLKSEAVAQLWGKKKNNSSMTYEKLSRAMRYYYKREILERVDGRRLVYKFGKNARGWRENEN
In a few lines: as §1

In a further experiment the target is SPI1 (Homo sapiens, UniProt P17947 1-270). In a few lines: as §1
Another experiment addresses T6, ELK3 (Homo sapiens, UniProt P41970 1-407).
T6 sequence: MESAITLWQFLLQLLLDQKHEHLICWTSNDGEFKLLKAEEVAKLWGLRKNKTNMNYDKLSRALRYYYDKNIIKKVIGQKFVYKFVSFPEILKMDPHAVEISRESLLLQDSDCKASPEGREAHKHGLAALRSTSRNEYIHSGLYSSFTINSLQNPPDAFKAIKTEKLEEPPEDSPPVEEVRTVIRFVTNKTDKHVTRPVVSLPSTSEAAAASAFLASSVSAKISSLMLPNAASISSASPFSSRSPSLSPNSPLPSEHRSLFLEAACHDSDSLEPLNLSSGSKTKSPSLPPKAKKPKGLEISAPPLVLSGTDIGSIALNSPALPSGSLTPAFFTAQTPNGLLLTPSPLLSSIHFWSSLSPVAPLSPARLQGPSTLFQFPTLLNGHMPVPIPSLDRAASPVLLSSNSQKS
In a few lines: as §1

The target in another experiment is ETV5 (Homo sapiens, UniProt P41161 1-510). In outline: as §1
In the next experiment the target is T7, SPIC (Homo sapiens, UniProt Q8N5J4 1-248).
T7 sequence: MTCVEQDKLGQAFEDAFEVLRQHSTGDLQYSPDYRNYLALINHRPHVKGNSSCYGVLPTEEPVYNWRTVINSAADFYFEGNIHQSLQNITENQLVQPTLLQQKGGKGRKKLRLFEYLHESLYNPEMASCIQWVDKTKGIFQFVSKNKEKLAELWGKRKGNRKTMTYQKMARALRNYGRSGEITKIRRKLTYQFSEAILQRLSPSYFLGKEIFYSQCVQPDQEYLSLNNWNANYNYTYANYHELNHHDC
In outline: as §1

The next experiment concerns the target ELF4 (Homo sapiens, UniProt Q99607 1-663). In outline: as §1
The next experiment deals with T8, ELK4 (Homo sapiens, UniProt P28324-2 1-405).
T8 sequence: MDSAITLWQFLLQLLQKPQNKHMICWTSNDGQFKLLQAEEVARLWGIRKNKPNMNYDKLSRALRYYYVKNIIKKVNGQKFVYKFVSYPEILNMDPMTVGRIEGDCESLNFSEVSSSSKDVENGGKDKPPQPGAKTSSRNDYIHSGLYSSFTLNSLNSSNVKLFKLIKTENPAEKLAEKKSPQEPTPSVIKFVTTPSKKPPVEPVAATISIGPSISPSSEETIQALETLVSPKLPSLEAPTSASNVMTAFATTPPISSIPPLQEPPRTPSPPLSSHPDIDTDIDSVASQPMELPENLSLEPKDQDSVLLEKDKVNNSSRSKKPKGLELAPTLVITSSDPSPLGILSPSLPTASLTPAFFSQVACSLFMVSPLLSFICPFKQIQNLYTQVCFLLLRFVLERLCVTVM
In outline: as §1

Another experiment addresses T9, ETV2 (Homo sapiens, UniProt O00321 1-342).
T9 sequence: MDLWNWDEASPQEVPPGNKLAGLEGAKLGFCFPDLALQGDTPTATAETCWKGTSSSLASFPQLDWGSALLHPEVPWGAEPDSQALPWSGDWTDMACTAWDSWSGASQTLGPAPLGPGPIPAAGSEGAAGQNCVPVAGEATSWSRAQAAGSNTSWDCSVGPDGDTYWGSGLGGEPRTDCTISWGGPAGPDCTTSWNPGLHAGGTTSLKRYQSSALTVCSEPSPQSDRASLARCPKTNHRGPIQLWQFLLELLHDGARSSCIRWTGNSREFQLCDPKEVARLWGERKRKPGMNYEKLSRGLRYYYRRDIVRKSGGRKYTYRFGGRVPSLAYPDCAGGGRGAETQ
In outline: as §1

The target of a further experiment is SPIB (Homo sapiens, UniProt Q01892 1-262). In outline:
as §1

A further experiment addresses T10, FEV (Homo sapiens, UniProt Q99581 1-238).
T10 sequence: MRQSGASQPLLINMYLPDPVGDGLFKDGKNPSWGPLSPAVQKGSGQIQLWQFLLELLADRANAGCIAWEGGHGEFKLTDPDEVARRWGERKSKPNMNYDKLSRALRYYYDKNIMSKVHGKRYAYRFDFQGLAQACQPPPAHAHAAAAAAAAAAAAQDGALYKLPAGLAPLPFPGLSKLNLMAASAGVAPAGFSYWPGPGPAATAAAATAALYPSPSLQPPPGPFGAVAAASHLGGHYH
In outline: as §1

A further experiment has as its target T11, ELF3 (Homo sapiens, UniProt P78545 1-371).
T11 sequence: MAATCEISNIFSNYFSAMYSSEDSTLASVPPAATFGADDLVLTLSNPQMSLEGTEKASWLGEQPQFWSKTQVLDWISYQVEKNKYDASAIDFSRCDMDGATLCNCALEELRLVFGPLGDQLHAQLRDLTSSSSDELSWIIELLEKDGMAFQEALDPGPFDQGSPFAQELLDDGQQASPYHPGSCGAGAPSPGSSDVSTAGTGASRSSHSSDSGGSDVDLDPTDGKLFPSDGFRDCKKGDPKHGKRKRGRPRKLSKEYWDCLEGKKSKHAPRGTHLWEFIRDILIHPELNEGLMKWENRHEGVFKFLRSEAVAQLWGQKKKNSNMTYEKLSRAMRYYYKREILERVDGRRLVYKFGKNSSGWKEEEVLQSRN
In a few lines:
as §1

The target in another experiment is CRX (Homo sapiens, UniProt O43186 1-299). In outline: as §1
Another experiment deals with ETV1 (Homo sapiens, UniProt P50549 1-477). In a few lines:
as §1

Chain of ELF4 (Q99607 whole entry): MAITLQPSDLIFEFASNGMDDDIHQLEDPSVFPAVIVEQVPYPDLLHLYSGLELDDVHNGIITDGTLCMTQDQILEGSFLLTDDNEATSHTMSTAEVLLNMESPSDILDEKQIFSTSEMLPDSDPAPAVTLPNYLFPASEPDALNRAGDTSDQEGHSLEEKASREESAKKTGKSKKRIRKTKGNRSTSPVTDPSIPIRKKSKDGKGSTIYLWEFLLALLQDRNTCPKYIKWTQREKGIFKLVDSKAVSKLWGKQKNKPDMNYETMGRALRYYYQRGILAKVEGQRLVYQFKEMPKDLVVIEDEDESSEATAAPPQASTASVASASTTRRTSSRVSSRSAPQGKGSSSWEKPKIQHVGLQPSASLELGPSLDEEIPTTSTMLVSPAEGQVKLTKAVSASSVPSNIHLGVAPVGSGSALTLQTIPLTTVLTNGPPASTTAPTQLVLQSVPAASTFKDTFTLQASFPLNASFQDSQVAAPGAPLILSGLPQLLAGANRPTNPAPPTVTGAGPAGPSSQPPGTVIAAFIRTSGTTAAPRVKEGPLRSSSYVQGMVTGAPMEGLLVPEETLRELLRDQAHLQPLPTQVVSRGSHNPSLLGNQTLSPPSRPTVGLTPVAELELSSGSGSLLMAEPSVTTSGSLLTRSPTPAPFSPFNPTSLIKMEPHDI
Chain of ETV5 (P41161 whole entry): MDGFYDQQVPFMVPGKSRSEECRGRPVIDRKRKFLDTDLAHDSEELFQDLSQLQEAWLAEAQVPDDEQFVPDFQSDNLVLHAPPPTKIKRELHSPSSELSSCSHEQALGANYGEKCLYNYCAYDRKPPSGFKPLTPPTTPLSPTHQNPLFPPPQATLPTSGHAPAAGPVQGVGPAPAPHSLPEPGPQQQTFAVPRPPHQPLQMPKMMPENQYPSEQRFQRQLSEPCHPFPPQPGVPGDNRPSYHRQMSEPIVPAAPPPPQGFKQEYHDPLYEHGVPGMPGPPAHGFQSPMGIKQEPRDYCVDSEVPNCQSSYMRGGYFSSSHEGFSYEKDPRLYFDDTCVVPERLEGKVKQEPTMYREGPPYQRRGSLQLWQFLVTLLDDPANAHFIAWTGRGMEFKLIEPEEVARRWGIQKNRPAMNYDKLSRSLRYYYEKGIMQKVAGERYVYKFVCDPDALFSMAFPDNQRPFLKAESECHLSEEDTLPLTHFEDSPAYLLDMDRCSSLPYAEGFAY
Chain of ELF1 (P32519 whole entry): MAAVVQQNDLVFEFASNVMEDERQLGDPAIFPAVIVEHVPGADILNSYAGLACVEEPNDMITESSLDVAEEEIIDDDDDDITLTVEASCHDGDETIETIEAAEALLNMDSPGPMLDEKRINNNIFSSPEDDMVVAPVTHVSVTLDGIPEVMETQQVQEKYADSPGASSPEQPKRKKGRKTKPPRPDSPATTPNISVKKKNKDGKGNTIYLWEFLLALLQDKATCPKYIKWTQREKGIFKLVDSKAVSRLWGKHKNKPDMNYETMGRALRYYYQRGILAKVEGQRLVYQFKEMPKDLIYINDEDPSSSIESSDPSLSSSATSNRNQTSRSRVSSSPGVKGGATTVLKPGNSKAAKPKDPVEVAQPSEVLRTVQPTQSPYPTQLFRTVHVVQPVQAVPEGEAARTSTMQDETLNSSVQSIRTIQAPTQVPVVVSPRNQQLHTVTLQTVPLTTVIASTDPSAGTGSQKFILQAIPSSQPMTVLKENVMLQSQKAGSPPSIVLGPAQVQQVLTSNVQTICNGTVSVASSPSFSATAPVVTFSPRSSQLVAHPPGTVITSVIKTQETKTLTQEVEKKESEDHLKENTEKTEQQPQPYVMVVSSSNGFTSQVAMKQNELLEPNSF
Chain of CRX (O43186 whole entry): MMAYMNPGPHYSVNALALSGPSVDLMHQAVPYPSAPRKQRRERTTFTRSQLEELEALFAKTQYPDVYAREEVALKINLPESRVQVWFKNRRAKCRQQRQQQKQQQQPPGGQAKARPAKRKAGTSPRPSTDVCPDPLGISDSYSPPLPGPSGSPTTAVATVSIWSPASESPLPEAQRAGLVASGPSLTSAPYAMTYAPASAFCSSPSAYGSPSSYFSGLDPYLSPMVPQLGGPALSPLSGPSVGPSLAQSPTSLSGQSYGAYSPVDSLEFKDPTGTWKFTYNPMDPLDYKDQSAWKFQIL
Chain of SPIB (Q01892 whole entry): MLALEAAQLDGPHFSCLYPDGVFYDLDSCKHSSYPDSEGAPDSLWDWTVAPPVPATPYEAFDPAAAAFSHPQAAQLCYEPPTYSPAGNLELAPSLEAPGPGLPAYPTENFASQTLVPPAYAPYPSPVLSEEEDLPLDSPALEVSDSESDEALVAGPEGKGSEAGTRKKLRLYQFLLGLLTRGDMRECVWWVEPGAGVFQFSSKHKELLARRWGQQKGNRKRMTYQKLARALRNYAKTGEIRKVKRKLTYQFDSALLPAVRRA
Chain of ETV1 (P50549 whole entry): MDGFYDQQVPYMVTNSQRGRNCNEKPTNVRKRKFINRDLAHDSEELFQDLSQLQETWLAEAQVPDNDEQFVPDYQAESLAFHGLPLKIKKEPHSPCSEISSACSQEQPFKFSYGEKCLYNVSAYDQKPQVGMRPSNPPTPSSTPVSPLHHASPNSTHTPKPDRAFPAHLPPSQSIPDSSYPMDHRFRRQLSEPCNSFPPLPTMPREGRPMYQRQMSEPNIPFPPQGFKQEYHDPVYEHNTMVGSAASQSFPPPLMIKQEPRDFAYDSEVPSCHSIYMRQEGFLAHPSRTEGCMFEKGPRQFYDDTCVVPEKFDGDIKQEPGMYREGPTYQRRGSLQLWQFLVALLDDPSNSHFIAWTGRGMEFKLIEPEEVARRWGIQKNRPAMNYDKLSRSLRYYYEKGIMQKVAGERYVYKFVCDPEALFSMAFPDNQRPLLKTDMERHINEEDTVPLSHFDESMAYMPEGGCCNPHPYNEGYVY

Take CATGGG: the binding signal in the experiment with FLI1 is 1.04 fold enrichment (6-mer frequency, TF over GST control); with ELK1 it was 1.07 fold enrichment (6-mer frequency, TF over GST control); with GABPA it was 1.04 fold enrichment (6-mer frequency, TF over GST control); with ERG, 1.07 fold enrichment (6-mer frequency, TF over GST control); in the experiment with ELF1, 1.05 fold enrichment (6-mer frequency, TF over GST control); in the experiment with EHF, 1.03 fold enrichment (6-mer frequency, TF over GST control). Moreover, the binding signal with SPI1 was 1.03 fold enrichment (6-mer frequency, TF over GST control); in the experiment with ELK3, 1.09 fold enrichment (6-mer frequency, TF over GST control); in the experiment with ETV5, 1.01 fold enrichment (6-mer frequency, TF over GST control); in the experiment with SPIC it was 1.05 fold enrichment (6-mer frequency, TF over GST control); with ELF4, 1 fold enrichment (6-mer frequency, TF over GST control); in the experiment with ELK4 it was 1.02 fold enrichment (6-mer frequency, TF over GST control). For the same sequence, in the experiment with ETV2, the binding signal is 1.04 fold enrichment (6-mer frequency, TF over GST control).

Turning to ATATGA, the binding signal with FLI1 was 1.11 fold enrichment (6-mer frequency, TF over GST control); with ELK1 it was 1.07 fold enrichment (6-mer frequency, TF over GST control); in the experiment with GABPA, 1.1 fold enrichment (6-mer frequency, TF over GST control); in the experiment with ERG it was 1.14 fold enrichment (6-mer frequency, TF over GST control); in the experiment with ELF1, 1.06 fold enrichment (6-mer frequency, TF over GST control); in the experiment with EHF it was 1.07 fold enrichment (6-mer frequency, TF over GST control). The binding signal with SPI1 was 1.1 fold enrichment (6-mer frequency, TF over GST control); with SPIB, 1.1 fold enrichment (6-mer frequency, TF over GST control); with ELK3 it was 1.18 fold enrichment (6-mer frequency, TF over GST control); in the experiment with FEV, 1.03 fold enrichment (6-mer frequency, TF over GST control); with ETV5, 1.11 fold enrichment (6-mer frequency, TF over GST control); in the experiment with SPIC, 1.16 fold enrichment (6-mer frequency, TF over GST control). Moreover, the binding signal with ELF4 is 1.1 fold enrichment (6-mer frequency, TF over GST control); with ELK4, 1.19 fold enrichment (6-mer frequency, TF over GST control); in the experiment with ELF3, 1.1 fold enrichment (6-mer frequency, TF over GST control); with CRX, 1.02 fold enrichment (6-mer frequency, TF over GST control); with ETV1, 1.05 fold enrichment (6-mer frequency, TF over GST control).
